Source: PubChem BioAssay
Records with an inconclusive call do not appear. Activity calls are given as the source filed them.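 How the source made its calls, unless noted: active means inhibition over a set limit, the all-compound mean plus 3 SD, in both replicate runs; inconclusive means over that limit in just one replicate run; inactive means at or under that limit in both runs.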

How the values were obtained:
[1] = Her2 expression decrease, cell viability multiplex – SKBR3 breast tumor cells, AlphaScreen, ATP viability, primary screen (AID 461;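 active means Her2 level under about 52% in both replicate screens, with viability over 70% of control, limit read from the data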;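 on Her2 level: lower value means less Her2 protein in the cells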;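 on viability: percent of carrier control wells set as 100% viability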); conditions: SKBR3 Her2 protein level, 18-24 h, measured here: SKBR3 viability, ATP luminescence, at 10 µM
[2] = target: Receptor tyrosine-protein kinase erbB-2 (Homo sapiens) (UniProt P04626); test: as above; conditions: 18-24 h, at 10 µM, stronger effect = lower value
[3] = reduced viability of SK-BR-3 breast cancer cells – cell-based, 24 h, human, pilot screen (AID 572;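 active means viability at or below 10% of carrier control in both of two separate runs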;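 further: compound exposure lasted between 18 and 24 h rather than exactly 24 h; 100% = carrier-treated control wells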); conditions: SK-BR-3 viability, CellTiter-Glo luminescence, at 10 µM, stronger effect = lower value
[4] = HUVEC growth inhibition – cell-based, human, primary screen (AID 575;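 active means viability at or below 30% in both replicate assays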;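 further: 100% = median of untreated cell wells with 0.1% DMSO on each plate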); conditions: HUVEC proliferation, CellTiter-Glo luminescence, 72 h; at 10 µM; stronger effect = lower value
[5] = H69AR cell proliferation blockers – human, duplicate replicates, primary screen (AID 580;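 active means viability at or under a set limit in both replicates, limit being median viability minus 3 SD, cut at about 48% in these data, passing the limit was not always enough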;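 further: 100% = mean luminescence of untreated wells and 0% = no signal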); conditions: H69AR lung tumor cells viability, ATP luminescence, 72 h; at 10 µM; stronger effect = lower value
[6] = MRP1 drug-resistance reversers in H69AR cells – cell-based, doxorubicin co-treatment, pilot screen (AID 601;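 active means viability loss from added drug above about 55%, and viability with drug at most 40%, in both replicates, limit read from the data, passing the limit was not always enough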); conditions: CellTiter-Glo, 72 h, at 10 µM; for differential viability (reversal): stronger effect = higher value
[7] = yeast transport mutant growth inhibition pilot in 384-well plates, post-Golgi transport modulator project (AID 636; in the data active means inhibition above about 31%); conditions: absorbance 615 nm, about 18 h, stronger effect = higher value
[8] = growth suppression of yeast trafficking mutant, preliminary HTS, modulators of trafficking downstream of Golgi apparatus project, 1536-format plate, OD 615 nm (AID 637; in the data active means inhibition above about 30%); conditions: yeast transport mutant growth, absorbance 615 nm, 18 h; stronger effect = higher value
[9] = S. cerevisiae growth inhibition in permissive medium (OD615), pilot counter-assay for S. cerevisiae lifespan shortening project, permissive growth control (AID 705;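 active means growth inhibition above 25% in both replicates, a cutoff set 3 SD above the mean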); conditions: OD615, 24 h, at 10 µM, stronger effect = higher value
[10] = S. cerevisiae growth inhibition in restrictive medium, OD615, pilot screen, restrictive growth control, yeast lifespan reduction project (AID 706;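 active means growth inhibition above a set limit, 3 SD over mean compound inhibition, in both replicates, cut at about 43% in these data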;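 further: modified DeaD lifespan yeast strain shifted to restrictive glucose medium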); conditions: OD615, 48 h, at 10 µM, stronger effect = higher value
[11] = doxorubicin toxicity protection in MRP-1 cells – H69AR cells, CellTiter-Glo, duplicate, MRP-1 activator project, pilot screen (AID 807;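 active means viability increase at or above a cutoff of the median across tested compounds plus 3 SD, cut at about 8.5% in these data, passing the limit was not always enough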;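 further: compound pretreatment 18-22 h then 72 h combined with doxorubicin; 0% = doxorubicin alone and 100% = vehicle without doxorubicin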); conditions: H69AR viability with doxorubicin, CellTiter-Glo luminescence; at 10 µM; stronger effect = higher value
[12] = viability of HCT116 without oncogenic beta-catenin – human colon tumor cells, pilot screen (AID 823;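 active means cell viability at or below a set limit in both duplicate runs, the limit being the all-compound median minus 4 SD, cut at about 23% in these data, passing the limit was not always enough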;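 further: 0% = wells killed by 20 µM Hyamine and 100% = untreated DMSO cell wells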); conditions: HCT116 beta-catenin knockout viability, CellTiter-Glo, 60 h; at 10 µM; stronger effect = lower value
[13] = viability of PTEN-null HCT116 cells – cell-based, HCT116 clonal line, CellTiter-Glo, pilot screen (AID 824;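 active means viability at or below 27.92% in each of two runs, the all-compound median minus 4 SD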;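 further: 0% = 20 µM Hyamine control and 100% = vehicle cell control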); conditions: HCT116 PTEN-deleted viability, 60 h, at 10 µM, stronger effect = lower value
[14] = RAM pathway blockade in budding yeast – dse1pr::URA3 reporter, 5-FOA selection, pilot screen (AID 869);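 further: 0% = DMSO wells with no growth and 100% = 10 µM 1-NA-PP1 with full growth; RAM network block rescues cells from 5-FOA so hits raise OD615 growth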; conditions: S. cerevisiae dse1pr::URA3 5-FOA growth, OD615, 2 d; at 10 µM; stronger effect = higher value; strain carries analog-sensitive mutant Cbk1 kinase
[15] = RAM signaling pathway blockade in yeast – S. cerevisiae, Pdr1DBD-CYC8 efflux-inhibited sensitized strain, primary screen (AID 1298;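 active means RAM network inhibition above 8.4% in each of two replicates, 3 SD over the compound average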;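 further: 0% = DMSO untreated cells without growth and 100% = 10 µM 1-NA-PP1 full growth; higher means more yeast growth rescued from 5-FOA killing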); conditions: S. cerevisiae cbk1-as DSE1-URA3 strain, 5-FOA growth OD615, 2 d; at 50 µM; stronger effect = higher value
[16] = H69AR cells + 2 uM doxorubicin, measured here: viability with 2 uM doxorubicin, stronger effect = lower value
[17] = H69AR cells, compound alone cytotoxicity

Chain of Receptor tyrosine-protein kinase erbB-2 (Homo sapiens) (P04626 whole entry, looked up): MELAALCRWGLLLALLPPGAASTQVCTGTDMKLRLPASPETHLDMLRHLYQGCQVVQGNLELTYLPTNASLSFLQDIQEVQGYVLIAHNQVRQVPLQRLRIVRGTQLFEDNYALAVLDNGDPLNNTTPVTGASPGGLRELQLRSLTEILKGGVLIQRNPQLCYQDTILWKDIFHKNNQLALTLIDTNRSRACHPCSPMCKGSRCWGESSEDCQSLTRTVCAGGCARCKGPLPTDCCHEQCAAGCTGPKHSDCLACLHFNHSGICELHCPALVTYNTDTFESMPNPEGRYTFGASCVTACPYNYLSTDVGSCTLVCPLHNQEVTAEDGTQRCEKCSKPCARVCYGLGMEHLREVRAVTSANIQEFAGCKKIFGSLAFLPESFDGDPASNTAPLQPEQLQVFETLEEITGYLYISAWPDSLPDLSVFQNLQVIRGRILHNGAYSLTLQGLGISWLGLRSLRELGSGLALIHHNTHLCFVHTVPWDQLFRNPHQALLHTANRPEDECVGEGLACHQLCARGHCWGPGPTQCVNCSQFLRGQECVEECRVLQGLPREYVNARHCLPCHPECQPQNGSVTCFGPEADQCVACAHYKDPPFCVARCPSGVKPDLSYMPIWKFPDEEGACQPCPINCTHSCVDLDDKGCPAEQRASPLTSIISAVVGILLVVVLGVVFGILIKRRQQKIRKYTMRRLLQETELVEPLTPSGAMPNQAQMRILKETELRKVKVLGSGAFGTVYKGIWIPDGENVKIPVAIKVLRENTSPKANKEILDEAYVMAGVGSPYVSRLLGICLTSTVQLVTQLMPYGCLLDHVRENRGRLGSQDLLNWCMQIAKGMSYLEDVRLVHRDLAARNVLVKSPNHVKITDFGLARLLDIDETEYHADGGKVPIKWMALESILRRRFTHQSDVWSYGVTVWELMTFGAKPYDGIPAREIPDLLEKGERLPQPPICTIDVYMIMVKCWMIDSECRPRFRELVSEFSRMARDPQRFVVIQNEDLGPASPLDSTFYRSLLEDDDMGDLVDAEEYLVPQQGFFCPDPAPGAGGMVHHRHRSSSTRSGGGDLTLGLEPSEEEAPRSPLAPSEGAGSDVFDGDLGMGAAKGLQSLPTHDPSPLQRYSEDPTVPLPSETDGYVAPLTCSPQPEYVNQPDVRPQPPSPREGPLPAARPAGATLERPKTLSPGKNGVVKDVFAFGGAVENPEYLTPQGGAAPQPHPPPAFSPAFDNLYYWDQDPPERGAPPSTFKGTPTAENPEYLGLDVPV

Compound | viability [1] | Her2 level [2] | viability [3] | viability [4] | viability [5] | differential viability (reversal) ([6]; H69AR cells + 2 uM doxorubicin) | viability [6, 16] | viability [6, 17] | inhibition [7] | inhibition [8] | growth inhibition [9] | growth inhibition [10] | viability increase [11] | viability [12] | viability [13] | inhibition [14] | RAM network inhibition [15]
CN(C)S(=O)(=O)c1ccc2c(c1)c(=O)c(C(=O)NCCCN1CCCCCC1)cn2C | 110% | 105% (inactive) | 110% (inactive) | 90.7% (inactive) | 102% (inactive) | -4.19% (inactive) | 106% | 102% | -1.03% (inactive) | -7.83% (inactive) | 9.68% (inactive) | 8.09% (inactive) | -1.28% (inactive) | 103% (inactive) | 99.5% (inactive) | 0.785% (inactive) | 0.76% (inactive)
COC(=O)C1(C#N)C(c2ccccc2)C1(C(=O)OC)C(=O)OC (stereo not drawn) | 117% | 90% (inactive) | 117% (inactive) | 105% (inactive) | 102% (inactive) | 11.3% (inactive) | 90.8% | 102% | -3.47% (inactive) | 0.65% (inactive) | -6.71% (inactive) | -6.54% (inactive) | -1.92% (inactive) | 77.4% (inactive) | 97.7% (inactive) | 1.43% (inactive) | 2.51% (inactive)
CC1(C)CC(=O)c2cnc(NC(=O)Cc3ccc(Cl)cc3)nc2C1 | 71.5% | 96.5% (inactive) | 71.5% (inactive) | 96.2% (inactive) | 100% (inactive) | 10.6% (inactive) | 89.6% | 100% | -9.46% (inactive) | -0.98% (inactive) | -5.41% (inactive) | -16.6% (inactive) | 2.03% (inactive) | 94.4% (inactive) | 90.6% (inactive) | 2.17% (inactive) | 5.3% (inactive)
O=C(NCCSc1c[nH]c2ccccc12)c1ccc(Br)o1 | 104% | 94.5% (inactive) | 104% (inactive) | 47.8% (inactive) | 54.6% (inactive) | -21.1% (inactive) | 75.8% | 54.6% | -2.93% (inactive) | 1.17% (inactive) | -10.7% (inactive) | -12.6% (inactive) | -3.97% (inactive) | 106% (inactive) | 93.6% (inactive) | 1.83% (inactive) | 3.28% (inactive)
CCC(=O)N1CCN(c2nc(-c3ccccc3)c3c(c2C#N)CCCC3)CC1 | 105% | 93% (inactive) | 105% (inactive) | 97.2% (inactive) | 156% (inactive) | 72.2% (inactive) | 84% | 156% | -8.24% (inactive) | 4.59% (inactive) | -2.54% (inactive) | -4.34% (inactive) | -5.2% (inactive) | 75.8% (inactive) | 73.1% (inactive) | 0.35% (inactive) | 2.27% (inactive)
Cc1ccccc1-c1nc(CN2CCC(C(=O)N3CCC(C(N)=O)CC3)CC2)c(C)o1 | 108% | 104% (inactive) | 108% (inactive) | 105% (inactive) | 89.5% (inactive) | 4.8% (inactive) | 84.7% | 89.5% | -5.73% (inactive) | 4.67% (inactive) | -8.16% (inactive) | 3.29% (inactive) | -2.4% (inactive) | 92.8% (inactive) | 99.2% (inactive) | 1.07% (inactive) | 2.99% (inactive)
Cc1ccc2[nH]c(=O)c3cc(C(=O)NCCN4CCN(C)CC4)sc3c2c1 | 96% | 91.5% (inactive) | 96% (inactive) | 97.1% (inactive) | 87.3% (inactive) | 9.29% (inactive) | 78% | 87.3% | -1.03% (inactive) | 6% (inactive) | -9.77% (inactive) | 1.5% (inactive) | -3.64% (inactive) | 74.5% (inactive) | 81.8% (inactive) | 1% (inactive) | -1.95% (inactive)
CC(=O)N1c2c(cc(Br)cc2S(=O)(=O)N2CCN(c3ccccn3)CC2)CC1C (stereo not drawn) | 80.5% | 106% (inactive) | 80.5% (inactive) | 64.9% (inactive) | 86.6% (inactive) | -3.56% (inactive) | 90.2% | 86.6% | -1.05% (inactive) | 24.6% (inactive) | 6.66% (inactive) | 1.97% (inactive) | 1.49% (inactive) | 99.1% (inactive) | 95.6% (inactive) | 0.77% (inactive) | 0.3% (inactive)
Cc1cccc(C(=O)N2CCN(C(=O)c3cccc(C)c3)C(C)C2)c1 (stereo not drawn) | 110% | 116% (inactive) | 110% (inactive) | 107% (inactive) | 90.3% (inactive) | 2.61% (inactive) | 87.7% | 90.3% | -1.76% (inactive) | 24.8% (inactive) | -19.2% (inactive) | -9.12% (inactive) | 0.74% (inactive) | 95.9% (inactive) | 96.2% (inactive) | 0.75% (inactive) | 0.55% (inactive)
O=C(C1CCN(S(=O)(=O)c2cccc3cccnc23)CC1)N1CCN(C2CCCCC2)CC1 | 102% | 102% (inactive) | 102% (inactive) | 99.9% (inactive) | 102% (inactive) | 2.56% (inactive) | 99.2% | 102% | -2.8% (inactive) | -0.49% (inactive) | 6.08% (inactive) | 0.815% (inactive) | -2.03% (inactive) | 97.8% (inactive) | 98.7% (inactive) | 1.12% (inactive) | 7.73% (inactive)
Nc1nc2n(n1)C(c1cccc(Br)c1)CC(c1ccccc1)N2 (stereo not drawn) | 93.5% | 103% (inactive) | 93.5% (inactive) | 82% (inactive) | 88.8% (inactive) | -9.83% (inactive) | 98.7% | 88.8% | -3.33% (inactive) | 0.83% (inactive) | -6.41% (inactive) | 12.7% (inactive) | -1.81% (inactive) | 97.1% (inactive) | 86% (inactive) | 1.22% (inactive) | 12.1% (inactive)
COc1ccc(-c2nc(CSCC(=O)N3CCN(c4cccc(C)c4)C(C)C3)c(C)o2)cc1OC (stereo not drawn) | 102% | 67.5% (inactive) | 102% (inactive) | 54.6% (inactive) | 85.7% (inactive) | -5.97% (inactive) | 91.7% | 85.7% | -2.27% (inactive) | 1.33% (inactive) | -4.45% (inactive) | 8.39% (inactive) | 0.02% (inactive) | 56.9% (inactive) | 56.4% (inactive) | 1.96% (inactive) | 7.25% (inactive)
Nc1cccc2c1C(=O)N(c1ccccc1)C2=O | 95% | 97% (inactive) | 95% (inactive) | 91.4% (inactive) | 98.8% (inactive) | 14.7% (inactive) | 84.1% | 98.8% | -3.87% (inactive) | -1.48% (inactive) | -10.6% (inactive) | -8.73% (inactive) | -2.17% (inactive) | 106% (inactive) | 95.2% (inactive) | 1.5% (inactive) | 0.47% (inactive)
CCCc1cc(C(=O)Nc2sc3c(c2C#N)CCC3)no1 | 86.5% | 77.5% (inactive) | 86.5% (inactive) | 58% (inactive) | 29.8% (active) | -25.9% (inactive) | 55.6% | 29.8% | -2.05% (inactive) | -4.5% (inactive) | 4.12% (inactive) | 0.215% (inactive) | -2.05% (inactive) | 92.2% (inactive) | 87.1% (inactive) | -0.06% (inactive) | -1.49% (inactive)
C=CCSc1nc(N)c2c(C)c(C)sc2n1 | 98.5% | 70.5% (inactive) | 98.5% (inactive) | 86.5% (inactive) | 88% (inactive) | 4.54% (inactive) | 83.5% | 88% | -0.52% (inactive) | -8.33% (inactive) | -10.6% (inactive) | -14% (inactive) | -3.58% (inactive) | 95.3% (inactive) | 92.4% (inactive) | 0.34% (inactive) | 8.79% (inactive)
CC(=O)c1c(OC(=O)c2ccco2)c2ccccc2n1C | 91% | 102% (inactive) | 91% (inactive) | 74.6% (inactive) | 75.3% (inactive) | -8.43% (inactive) | 83.8% | 75.3% | -0.64% (inactive) | -8.83% (inactive) | -14.2% (inactive) | -7.23% (inactive) | -4.82% (inactive) | 75.1% (inactive) | 91.3% (inactive) | 0.15% (inactive) | 1.13% (inactive)
COc1ccc(OC)c(C2=NOC(C(=O)Nc3c(C)n(C)n(-c4ccccc4)c3=O)C2)c1 (stereo not drawn) | 88.5% | 96% (inactive) | 88.5% (inactive) | 84.6% (inactive) | 95.3% (inactive) | 8.86% (inactive) | 86.5% | 95.3% | -2.93% (inactive) | -7.54% (inactive) | -11.8% (inactive) | -24% (inactive) | -0.56% (inactive) | 99.4% (inactive) | 107% (inactive) | 0.74% (inactive) | 3.94% (inactive)
O=C(Nc1ccccc1)c1cnc2n(c1=O)CCS2 | 92.5% | 88% (inactive) | 92.5% (inactive) | 101% (inactive) | 91.1% (inactive) | -2.48% (inactive) | 93.5% | 91.1% | -4.8% (inactive) | -0.49% (inactive) | -8.84% (inactive) | 5.01% (inactive) | -0.69% (inactive) | 104% (inactive) | 97.2% (inactive) | 1.94% (inactive) | 2.15% (inactive)
COc1ccc(NC(=O)CSc2nc3c(c(=O)n2-c2ccccc2OC)SCC3)cc1 | 102% | 110% (inactive) | 102% (inactive) | 87.4% (inactive) | 89.7% (inactive) | -5.71% (inactive) | 95.4% | 89.7% | -1.6% (inactive) | -5.5% (inactive) | 1.7% (inactive) | -1.84% (inactive) | -0.32% (inactive) | 99% (inactive) | 98.9% (inactive) | 2.67% (inactive) | 3.97% (inactive)
